Laboratory results as given in paper PMC7819943, “Rice protein-binding microarrays: a tool to detect cis-acting elements near promoter regions in rice”.
Over roughly 68,000 sequences, “fluorescence intensity (a.u.)” has its median near 9,100; the highest 2% begin near 16,000. The full list was thinned out, with the highest values kept by preference.

molecular target: OsWRKY34 (Oryza sativa, UniProt Q0JBA9 1-250); assay: protein-binding microarray (RPBM); PBS, 2% BSA, 51.3 ng/ul salmon testes DNA, 50 uM zinc acetate, 200 nM TF, 25 C, 1 h; high values mean tight binding; conditions: protein: recombinant; tags: N-terminal polyhistidine and DsRed monomer fusion (pET32a); label: CyDye5-dUTP incorporated in the synthesized complementary strand; 3' TTTTT single-stranded linker to array surface; dsDNA, one strand shown
Summary of the method: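 The binding signal for each feature is its fluorescence intensity in arbitrary units. An Axon 4000B scanner was used to read a custom Agilent array that had been made double-stranded with Cy5-dUTP primer extension, blocked with 2% BSA, incubated at 25 °C for 1 h with 200 nM protein in PBS, 2% BSA, salmon testes DNA and 50 µM zinc acetate, and washed. The protein was an N-terminal polyhistidine–DsRed transcription factor fusion from E. coli BL21-CodonPlus, purified on Ni–NTA.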

OsWRKY34, sequence (Q0JBA9 entry or part of it): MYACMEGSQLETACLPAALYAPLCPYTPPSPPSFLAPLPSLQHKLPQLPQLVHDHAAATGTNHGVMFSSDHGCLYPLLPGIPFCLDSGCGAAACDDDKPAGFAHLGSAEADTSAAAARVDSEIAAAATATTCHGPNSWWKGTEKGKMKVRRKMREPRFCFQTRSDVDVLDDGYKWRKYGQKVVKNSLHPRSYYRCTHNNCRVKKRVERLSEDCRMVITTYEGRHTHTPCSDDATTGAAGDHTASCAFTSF

Sequence	binding signal
TTACCTTAGATTTGGTAGGGCTGGTTAGGGCTGGTTGGAGCGGAGTCACCTAGTGCAG	8680 fluorescence intensity (a.u.)
TCCCACCCGTTTTTATTTTTCTCGGTGGTTAACTTATCTTCGGAGTCACCTAGTGCAG	8170 fluorescence intensity (a.u.)
GCGGGCTGTTTTTTTCTTGCGGTTTGGTTTGGGATTTCTGCGGAGTCACCTAGTGCAG	17400 fluorescence intensity (a.u.)
GATCGAATCGAATAGAGTACATTCTCTACAGGGGAGGGGACGGAGTCACCTAGTGCAG	9760 fluorescence intensity (a.u.)
AGTCAACAGGGAGGGTAAAATAAGAAAGCAACAGCAAGAGCGGAGTCACCTAGTGCAG	9730 fluorescence intensity (a.u.)
CCCCAACCCGCCGCCAGCCACCGAGCTCGCCACCGTCTCCCGGAGTCACCTAGTGCAG	8970 fluorescence intensity (a.u.)
CCTCTATTTCATATTATACGTCGTTGACTTTTTTCTTAGTCGGAGTCACCTAGTGCAG	17400 fluorescence intensity (a.u.)
GATTCATCTTGCCCTCAAAGTTTCCTGCTTTGTTTGATCACGGAGTCACCTAGTGCAG	9520 fluorescence intensity (a.u.)
GCTCCACCTACTCCGCTCCCCTCTGCTCGGCTGCTCCCATCGGAGTCACCTAGTGCAG	8470 fluorescence intensity (a.u.)
TTTTAAGTATAATTTCTCTATAATTTGACAATGTGGTGCTCGGAGTCACCTAGTGCAG	8550 fluorescence intensity (a.u.)
CTTTGGCTTCTTGCCTACCGCGTTCTTGGTGATCGTTGGTCGGAGTCACCTAGTGCAG	8270 fluorescence intensity (a.u.)
TAGGCTGATGGGTCTTCATGCTTCGGTTCATCTTCGTCTCCGGAGTCACCTAGTGCAG	10200 fluorescence intensity (a.u.)
GCTTCGCTTTGCGCTCTCTCTATCTCTCTCTCTTCCAAAACGGAGTCACCTAGTGCAG	8490 fluorescence intensity (a.u.)
TCGGTGGGTGCCGGGCGGAGCGGTTTTTGAGGGAGGGGTCCGGAGTCACCTAGTGCAG	17600 fluorescence intensity (a.u.)
CACCGTTGATTTTTTTAAATATGTTTGACCGTTCGTTTTACGGAGTCACCTAGTGCAG	12000 fluorescence intensity (a.u.)
TTCACCCACGTTTCTGCCCAACCCTCTCACCCTAGCTTAGCGGAGTCACCTAGTGCAG	10800 fluorescence intensity (a.u.)
CCCCTGTTTCTCGGTTCTTTCGCTCGCCTTCTAGGCCCAACGGAGTCACCTAGTGCAG	11400 fluorescence intensity (a.u.)
GAGTGTAACGGGTGGGGTGGTTTGGAAGGTGATGAGGTATCGGAGTCACCTAGTGCAG	11300 fluorescence intensity (a.u.)
TTTGCGTCGCCTTTCATTTTGGATGTTTCAATTTGAATACCGGAGTCACCTAGTGCAG	10400 fluorescence intensity (a.u.)
TGTGGTGCGTGCCGCGTGCGGGAGGGCAGGGTGAGGTGAGCGGAGTCACCTAGTGCAG	8810 fluorescence intensity (a.u.)
CCGCTCCGTTTTGTGTCGTTTTGTGTATTTTCTCCACTCACGGAGTCACCTAGTGCAG	17400 fluorescence intensity (a.u.)

Sequence	binding signal
ATCTTCCCTTACAGTGACATCCTTTGTTCTTGCCGTCTCTCGGAGTCACCTAGTGCAG	17600 fluorescence intensity (a.u.)
TAGGGAGGGTTGTGGGGAGGGGAGCTGTGGCCGCAATGTCCGGAGTCACCTAGTGCAG	19400 fluorescence intensity (a.u.)
TTTTTTCGGTCTCGGTATCGGTCTTTTCGGTTCGATCTTACGGAGTCACCTAGTGCAG	8400 fluorescence intensity (a.u.)
TTCGTTGTACTTACCATCGTTGTTTAGTTTGATTTTTTTTCGGAGTCACCTAGTGCAG	8950 fluorescence intensity (a.u.)
TGGGCTTGGTGGAGGTGGCGGGTTTGGAGGCGGAGGTGGCCGGAGTCACCTAGTGCAG	14400 fluorescence intensity (a.u.)
GGGTATTTTTTAAGTAGCTAGGTGTATAATTAAATTAGTTCGGAGTCACCTAGTGCAG	8760 fluorescence intensity (a.u.)
TAAGGTTTCTTCTGGGATCATTACATATACCTATATGGTTCGGAGTCACCTAGTGCAG	8100 fluorescence intensity (a.u.)
CGATCAACGTTTGACTATTTGTTTTATTCAAAATTTTTGTCGGAGTCACCTAGTGCAG	9460 fluorescence intensity (a.u.)
TTGAAACTAAACAAGGCATTTAGCTCAAACCCTCATTGACCGGAGTCACCTAGTGCAG	8470 fluorescence intensity (a.u.)
GAATGTTGATGCTGTTGATGCATGCACCTGCCGAAGGCCGCGGAGTCACCTAGTGCAG	9170 fluorescence intensity (a.u.)
GGTGGGTTGGGCCGTGATTTGTATGGACTTTATTTGTAAGCGGAGTCACCTAGTGCAG	19000 fluorescence intensity (a.u.)
TGTGTGTGTATATATATGTAGCCTGTTCGCACATCATCTTCGGAGTCACCTAGTGCAG	13600 fluorescence intensity (a.u.)
ACCCACCATGCCACCCCACTCCTTCTTTAAACTTGTAAACCGGAGTCACCTAGTGCAG	9480 fluorescence intensity (a.u.)
ACTTTTTAAAACATATTTGACCGTTCTTCTTATTAAAAAACGGAGTCACCTAGTGCAG	8850 fluorescence intensity (a.u.)
CCTCACCCTATGCTCCTGTGTTTTGTAGTCTTTCGTAACACGGAGTCACCTAGTGCAG	8220 fluorescence intensity (a.u.)
AGTAAAGTCCATCACCGGTCCCTAAACTTGTACCGCTATGCGGAGTCACCTAGTGCAG	8810 fluorescence intensity (a.u.)
GTGGAATCGTTCGTTCTTGACTTCACCTACCAAGATTTGCCGGAGTCACCTAGTGCAG	8640 fluorescence intensity (a.u.)
CTAGGGTTAGGGGTTTGGGTGGGGAAATTTTCACGAGGGACGGAGTCACCTAGTGCAG	14600 fluorescence intensity (a.u.)
AAACCCTAGCTCCGGATTCTTCTCCTCTCCTCCTTTCTTCCGGAGTCACCTAGTGCAG	8070 fluorescence intensity (a.u.)
GGGCTTGTTGGGGTTGCTGTGGTAGCCGGGAGGGAGGGGACGGAGTCACCTAGTGCAG	28500 fluorescence intensity (a.u.)
TTCCTAAATATTTACGACGTTGACTTTTTTAAAAATGTTTCGGAGTCACCTAGTGCAG	20100 fluorescence intensity (a.u.)

Sequence	binding signal
ATATACACATTCTCCCATTGCTATATTATCTGTATTCTGACGGAGTCACCTAGTGCAG	13400 fluorescence intensity (a.u.)
TCGAGAGGTGGGGAGGGGAGGGGAGCAGAGGGCGGCATCGCGGAGTCACCTAGTGCAG	18600 fluorescence intensity (a.u.)
CAGCCCACCGCCGCATCCTCGCAACCACTGTCTCGCTCTCCGGAGTCACCTAGTGCAG	17000 fluorescence intensity (a.u.)
GATCGTGGGAGGGAGGATTGGCCGGTTGTACTACAGTTGACGGAGTCACCTAGTGCAG	8660 fluorescence intensity (a.u.)
GAGCTTGGGGTTGTGTATGGTGGTGGTGGTGTGGTAGCTACGGAGTCACCTAGTGCAG	33200 fluorescence intensity (a.u.)
GTGTGTGGGTGGTGGTATATTTTTTTTCTTTCTCTTGGTTCGGAGTCACCTAGTGCAG	12800 fluorescence intensity (a.u.)
TACTGGGGAATCGGTGGTGGTGGCGGCGGCGGTGGCGGCGCGGAGTCACCTAGTGCAG	9690 fluorescence intensity (a.u.)
TAGTTTCTTGTTTTCAGTTTTTTTTTCTTGTCATTTTTTTCGGAGTCACCTAGTGCAG	19500 fluorescence intensity (a.u.)
CTGCTTCTTTTGTTTGGTTGGTTTCAGGGCTTCGTGGCCACGGAGTCACCTAGTGCAG	17800 fluorescence intensity (a.u.)
GGGAGGGAGGGTGGCTGTAGTGTGCTAATCACAAATAATTCGGAGTCACCTAGTGCAG	20500 fluorescence intensity (a.u.)
AGCCGATCAGCTTCCAGCTCTTCATCCCAGCTTGCATCGTCGGAGTCACCTAGTGCAG	9300 fluorescence intensity (a.u.)
TATATATATTTATCACCGGTTTATTTTGGTCTGGTCTTTTCGGAGTCACCTAGTGCAG	13000 fluorescence intensity (a.u.)
CCACTGCATACCAACACCAACCACTGTACTAGCACTACTACGGAGTCACCTAGTGCAG	8980 fluorescence intensity (a.u.)
CCAAGCTTGTCGTGCCCGTATGTTCGCGTCCATCGTTGACCGGAGTCACCTAGTGCAG	19800 fluorescence intensity (a.u.)
CCACCTCGTTTTATGTAAAACACTTAATCTTCAACTTCAGCGGAGTCACCTAGTGCAG	8860 fluorescence intensity (a.u.)
AATTTTTTTTTGCTTACAAAGGGTGAAACTTTCTCTCTCTCGGAGTCACCTAGTGCAG	8500 fluorescence intensity (a.u.)
CACGCCATTAAGCTTTTTTTATATACATATAGTCAATGTTCGGAGTCACCTAGTGCAG	9130 fluorescence intensity (a.u.)
CAACCTCTCCGGGGCGGGGCTGGCCGGCGAGCTGGCGGCGCGGAGTCACCTAGTGCAG	9150 fluorescence intensity (a.u.)
TTTGTGGGGCTCTCTCTTTGATGCTTTCTTCTCTTTAGCTCGGAGTCACCTAGTGCAG	10000 fluorescence intensity (a.u.)
ACGACCCCTCCAACACATTTCCCTCGCGTCTCGTTGCGATCGGAGTCACCTAGTGCAG	8480 fluorescence intensity (a.u.)
GTATCGCCAAGGAGGAGAGGGGAGAGGGGTGGAAGAGGAACGGAGTCACCTAGTGCAG	11900 fluorescence intensity (a.u.)

Sequence	binding signal
TCCTCGCGTTCTTTTTCTCCACCGAGACCACCGGCGCTCTCGGAGTCACCTAGTGCAG	9050 fluorescence intensity (a.u.)
GGGAATATTAGTGGGATGGGGATGAGGAATTGAGGAAGAACGGAGTCACCTAGTGCAG	13400 fluorescence intensity (a.u.)
TCTCTCTCTCTCTCCTCTGCATCCGCGCGCATTGCTCGATCGGAGTCACCTAGTGCAG	9000 fluorescence intensity (a.u.)
CTCTCCATCCGCTCGCGGCTCGCGCTCGCCCATCCAATCCCGGAGTCACCTAGTGCAG	10600 fluorescence intensity (a.u.)
TCCGTCCCTGCAGTCACCTTATTGGTCAAATTTTAAATATCGGAGTCACCTAGTGCAG	13400 fluorescence intensity (a.u.)
TATATATATATATATATATATATATATGTGTGTGTGTGTTCGGAGTCACCTAGTGCAG	14600 fluorescence intensity (a.u.)
GCTTCAAACTCGAGCTTCTACCAGTACCAGCTACCAGGTGCGGAGTCACCTAGTGCAG	8190 fluorescence intensity (a.u.)
ATCCTCCGCCGCCGCCTCACCTCCTCCGCCACCGCGCTCGCGGAGTCACCTAGTGCAG	8270 fluorescence intensity (a.u.)
GTGTGGTCGTCGTGTCGGCGGCGGCGGCGGCGGCGGGAGGCGGAGTCACCTAGTGCAG	14300 fluorescence intensity (a.u.)
GATCTGACCGGATTTTGCGGTGGGGTTTTCTTTTTTGGGTCGGAGTCACCTAGTGCAG	12200 fluorescence intensity (a.u.)
TACAAGCCCGTTGCCATCTCTACTCCGGCCTCCTAGTCCTCGGAGTCACCTAGTGCAG	9760 fluorescence intensity (a.u.)
GCTTTTTTTTTTTCTTTCTTTCTTTTTCCCCTTCGGCTTCCGGAGTCACCTAGTGCAG	12500 fluorescence intensity (a.u.)
ACCATCTTATTTAACGTAAAATATTTAATTTTCATTTTTACGGAGTCACCTAGTGCAG	8480 fluorescence intensity (a.u.)
TTTTTACAACCCTGCGATTCAGATAGACCTTACCATTTTTCGGAGTCACCTAGTGCAG	8940 fluorescence intensity (a.u.)
ACCGAAAGTTCAATTTGGTCCTTTACATTTTATTTTGTCCCGGAGTCACCTAGTGCAG	8240 fluorescence intensity (a.u.)
TGTAGCTTACTGCTTTGGTTTGGGCTGGTTGTGGATTGGACGGAGTCACCTAGTGCAG	11900 fluorescence intensity (a.u.)
ACCGTTGATTTTTTTAAACATGTTTGACCGTTCGTCTTATCGGAGTCACCTAGTGCAG	17100 fluorescence intensity (a.u.)
GGTGGTGGTGGTGGTGCCGGAGCTGGGGAGAAGAGGAGGACGGAGTCACCTAGTGCAG	9350 fluorescence intensity (a.u.)
CTCGTGGTCAAATCTGAATATCCGATACTTCCGTTTCAAACGGAGTCACCTAGTGCAG	8300 fluorescence intensity (a.u.)
AATCATCACATCATCACCGTCATCTTCTCTAGCATAGCAACGGAGTCACCTAGTGCAG	8050 fluorescence intensity (a.u.)
AAGCCCAACGTGCTTCATCTCTTCTTCTATCTTATCTTCTCGGAGTCACCTAGTGCAG	8190 fluorescence intensity (a.u.)
